Measured values taken from PubChem BioAssay AID1465 (SRMLSC, 2008).
About 160 (0.073%) of roughly 220,000 compounds were called active. Only a sample is shown. Potency and affinity values are given separately. A number with no mark means an inactive call.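 How the source made its calls: active means fold induction of absorbance versus untreated yeast above a set limit, then at least 30% activation at any dose in follow-up; inconclusive means repeats straddling the limit, or above it without dose testing; inactive means fold induction below the set limit.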

Assay: mitochondrial function rescue without frataxin homolog – Friedreich's ataxia, plus single-dose screen, dose response (AID 1465)
Conditions: S. cerevisiae Yfh1-off respiration, WST-1 reduction, 72 h; at 50 µM; hits give high values

SMILES	fold induction
CC[n+]1c(/C=C2\C=C(C)CC(C)(C)C2)sc2ccccc21	0.86
CC[n+]1c(/C=C2/C=C(C)CC(C)C2)sc2ccccc21 (centres undefined)	0.96
CC[n+]1c(/C=C(\C)SC)sc2ccccc21	0.92
CC[n+]1c(/C=C2\C=C(C)CC(C)C2)sc2ccccc21 (centres undefined)	0.873
COc1ccc(C(=O)COC(=O)c2ccc(N(C)C)cc2)cc1	1.01
Cc1[nH]nc(SCC(=O)NC2CCCC2)c1[N+](=O)[O-]	1.05
COCC(=O)N1CCCN(c2nc3c(C)cccc3cc2C#N)CC1	0.96
CCC(=O)N1COC[C@@H]1Cc1ccccc1	1.04
COC(=O)c1cc2c(ccn2-c2ccc(F)cc2)n1Cc1ccc(C#N)cc1	1.03
Cn1cccc1/C=C1\SC(=S)N(Nc2ccccc2)C1=O	1.02
Cn1cccc1/C=C1\SC(=S)N(NC(=O)c2ccccc2)C1=O	1.81
CCC(C(=O)O)N1C(=O)/C(=C/C(C)=C/c2ccccc2)SC1=S (centres undefined)	1.22
O=C(O)C(Cc1ccccc1)N1C(=O)/C(=C/c2ccccc2)SC1=S (centres undefined)	0.93
NC(=O)c1cccc2c(=O)oc3ccccc3c12	0.99
CN1CCN(C(=O)c2cc(C(C)(C)C)cc(C(C)(C)C)c2)CC1	1.02
Cn1nnnc1P(=O)(c1ccccc1)c1ccccc1	1.15
O=C(Nc1ccccc1-c1nc2ccccc2[nH]1)c1ccc(N2C(=O)CCC2=O)cc1	1.11
CC1=C(N2CCOCC2)CCC1=O	0.92
O=c1c(N2CCOCC2)c(N2CCOCC2)c1=O	1.08
Cc1nc2ccc(NC(=O)COc3ccccc3[N+](=O)[O-])cc2s1	0.97
CN(C(=O)COC(=O)c1ccc(Cl)cc1N)C1CCCCC1	1.06
CC(=O)c1cccc(NC(=O)N2CCCC2C(=O)Nc2c(C)cccc2C)c1 (centres undefined)	1.07

SMILES	fold induction
COc1ccc(C2=NN(c3nc(C)cc(C)n3)C(=O)C2)cc1	1.09
COc1ccc(C2=NN(c3nc4ccccc4s3)C(=O)/C2=C\N(C)C)cc1	1.14
CC(=O)Oc1cccc(-c2nc3ccccc3c(=O)o2)c1	0.89
CCOC(=O)c1[nH]c2ccccc2c1NC(=O)C1CCCCC1	1.05
Cc1coc2c1C(=O)C(=O)c1c-2ccc2c1CCCC2(C)C	1.54
Cc1ccc2c3c(cccc13)-c1ccccc1C2=O	0.91
Cc1ccc(CN2C(=O)CCC2C(=O)NC(C)C)cc1 (centres undefined)	1.04
COc1ccc2c(c1)c(CCN1C(=O)c3ccccc3C1=O)cn2C(=O)c1ccco1	1.01
CCOc1cc(/C=N\O)cc(Cl)c1OCC	0.87
CCOc1ccc2nc3ccc4[nH]onc4c3c2c1	0.93
O=C1C=C(Nc2ccccc2)c2ccccc2C1=O	1
CCCCNC1=CC(=O)C(=O)c2ccccc21	2.68
O=C(C1CCCO1)N1CCN(C(=S)Nc2ccccc2Cl)CC1 (centres undefined)	0.94
COCCCn1c(SCc2nnc(-c3ccc(OC)c(OC)c3)o2)nnc1-c1ccncc1	1.13
COC(=O)N/N=C/c1cc(OC)c(O)c([N+](=O)[O-])c1	1.19
COc1cc(/C=N/NC(=O)c2ccc(C)nc2)cc([N+](=O)[O-])c1O	1.21
COC(=O)C1CCN(C(=O)Cc2c(OC)ccc3cc(Br)ccc23)CC1	0.95
CCOC(=O)C1(Cc2cccc(OC)c2)CCN(CC=C(C)C)CC1	1.02
O=[N+]([O-])c1ccc(Sc2cccc3cccnc23)c2cccnc12	1.02
O=[N+]([O-])c1cccc(CSc2cccc[n+]2[O-])c1	1.1
CCN(C(=O)CSc1ncccc1C(=O)Oc1cccc([N+](=O)[O-])c1)c1cccc(C)c1	0.93
O=C(NCCNc1ccc([N+](=O)[O-])cc1)c1ccco1	1.23

SMILES	fold induction
CCN(CC)S(=O)(=O)c1ccc(N/N=C/c2cccnc2)nc1	1.09
c1cncc(CSc2ccc(-c3cccnc3)nn2)c1	1.13
Clc1ccc(CSc2ccc(-c3ccccn3)nn2)cc1	0.99
Cc1cc(C(=O)N/N=C/c2ccccc2Br)no1	0.94
COC(=O)c1nc(NC2=NCCCCC2)n[nH]1	1.02
COC(=O)c1cc(OC)c(OC)cc1NC(=O)c1cccc(OC)c1OC	1.09
O=C(C=C1CCN(c2ncc(C(F)(F)F)cc2Cl)CC1)NNC(=O)Nc1ccccc1	0.89
O=C1NN(c2ccc(F)cc2)C(=O)/C1=C\c1cnn(-c2ccccc2)c1	1.14
COc1ccc(NC(=O)c2csc3c2CCCCC3)c(OC)c1	1
COc1ccc(CNC(=O)CCS(=O)(=O)Cc2ccc(C)cc2)c(OC)c1	0.98
CCOC(=O)c1cnn(-c2ccccc2)c1NC(=O)c1ccccc1C	0.92
CCN(CC)c1ccc(/C=N/NC(=O)c2cccc(S(=O)(=O)Nc3ccccc3OC)c2)cc1	1.14
COc1ccccc1NS(=O)(=O)c1cccc(C(=O)N/N=C/c2ccccc2OCC(=O)O)c1	0.99
O=C(NCc1n[nH]c(=S)n1-c1ccc(Cl)c(Cl)c1)c1cccs1	0.98
O=C(NNC1=C(C(=O)C(F)(F)F)CCC1)c1ccncc1	1.05
O=C(NNC1=C(C(=O)C(F)(F)F)CCC1)c1ccccc1O	0.82
O=C(NNC1=C(C(=O)C(F)(F)F)CCC1)c1ccc(Cl)cc1	1.11
O=C(NNC1=C(C(=O)C(F)(F)F)CCC1)c1ccccc1Cl	1.02
CN(C)c1ccc(NC(=O)C(=O)NCCOc2ccccc2)cc1	0.95
CC(C)=CC(=O)OCC(=O)Nc1cc(C)cc(C)c1	0.86
